Growth data for seven molecules are collected here from PubChem BioAssay (NCI).

Molecules are shown by their SMILES. This is part of a sample that, as a whole, favours compounds with a hit. Of some 83,000 tested, about 20% had one in any assay.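 Growth was measured after 48 h exposure to one concentration of compound in 96-well plates. Values under 10 count as active.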 Unmarked numbers belong to inactive results. The source made the active and inactive calls.

Some test systems named below: HCT-15 colon; HT29 colon; SNB-75 CNS; SNB-19 CNS; U251 CNS; PC-3 prostate; SK-MEL-5 melanoma; UACC-62 melanoma; LOX IMVI melanoma; SK-MEL-28 melanoma; SK-MEL-2 melanoma; EKVX NSCLC; SN12C renal; UO-31 renal; TK-10 renal; ACHN renal; CAKI-1 renal; CCRF-CEM leukemia; MOLT-4 leukemia.
Common to all, as to assay: NCI-60 one-dose screen, 48 h (100 = growth as untreated, 0 = no growth, -100 = all killed)
Conditions in all cases: 10 µM unless noted

`O=C(CCN1CCCC1)Nc1ccc2c(Nc3ccc(Br)cc3)c3ccccc3nc2c1`: the growth with HCT-15 colon was -73.9% (active); with HT29 colon it was 1.67% (active); with SNB-75 CNS, 37.3%; in the assay on SNB-19 CNS, -0.557% (active); in the assay with U251 CNS, -51% (active); in the assay with PC-3 prostate it was 4.09% (active). For the same molecule, the growth in the assay with SK-MEL-5 melanoma is 31.7%; in the assay on UACC-62 melanoma it was 77.8%; with LOX IMVI melanoma it was -92.4% (active); in the assay with SK-MEL-28 melanoma, -28.6% (active); in the assay with SK-MEL-2 melanoma, 97.1%; in the assay on EKVX NSCLC, 59.5%. Besides, the growth with SN12C renal is 30%; in the assay with UO-31 renal it was -96.8% (active); in the assay with TK-10 renal, -36.1% (active); in the assay with ACHN renal it was 29.4%; with CAKI-1 renal, 15.3%; with CCRF-CEM leukemia it was -15.6% (active). For the same molecule, the growth in the assay with MOLT-4 leukemia is -33.8% (active).

With `O=C(Nc1ccccc1)Nc1ccc2cc3ccc(NC(=O)Nc4ccccc4)cc3nc2c1`, the growth was 93.9% in the assay with HCT-15 colon; 4.81% (active) with HT29 colon; -0.331% (active) with SNB-75 CNS; -27.5% (active) with SNB-19 CNS; -39.3% (active) with U251 CNS; 51.5% in the assay with PC-3 prostate. Moreover, the growth was 83% in the assay with SK-MEL-5 melanoma; 18.7% with UACC-62 melanoma; -52.8% (active) with LOX IMVI melanoma; -13.4% (active) in the assay with SK-MEL-28 melanoma; 55.5% in the assay with SK-MEL-2 melanoma; 86.6% in the assay on EKVX NSCLC. The growth in the assay on SN12C renal was -26.5% (active); in the assay with UO-31 renal it was 89.9%; in the assay with TK-10 renal, 114%; in the assay with ACHN renal, 92%; in the assay on CAKI-1 renal, 80.3%; with CCRF-CEM leukemia, 0.957% (active). Further, in the assay with MOLT-4 leukemia, the growth is -27.6% (active).

As for `O=C1c2ccccc2C(=O)c2c([N+](=O)[O-])ccc(Cl)c21`, the growth was 75.9% in the assay on HCT-15 colon; 39.4% in the assay on HT29 colon; 96.4% in the assay with SNB-75 CNS; 99.1% in the assay with SNB-19 CNS; 65.6% with U251 CNS; 82.4% with PC-3 prostate. Further, the growth is 97.9% with SK-MEL-5 melanoma; 96.5% in the assay with UACC-62 melanoma; 55.4% in the assay on LOX IMVI melanoma; 106% in the assay on SK-MEL-28 melanoma; 107% with SK-MEL-2 melanoma; 113% with EKVX NSCLC. Besides, the growth in the assay with SN12C renal is 97.5%; in the assay with UO-31 renal, 76.6%; in the assay with TK-10 renal it was 87.6%; in the assay on ACHN renal it was 85.5%; in the assay with CAKI-1 renal, 39.4%; in the assay on CCRF-CEM leukemia, 63.2%. Moreover, the growth with MOLT-4 leukemia is 86.2%.

Turning to `NC(=NCc1ccccc1)C(N=Nc1ccccc1)C(=O)NCc1ccccc1` (stereo not drawn), the growth is 49.1% with HCT-15 colon; 18.3% in the assay on HT29 colon; 96.9% in the assay with SNB-75 CNS; 63.4% with SNB-19 CNS; 26.7% in the assay on U251 CNS; 62.7% in the assay with PC-3 prostate. Besides, the growth in the assay with SK-MEL-5 melanoma is 103%; in the assay with UACC-62 melanoma, 76.6%; in the assay on LOX IMVI melanoma, 42.7%; in the assay with SK-MEL-28 melanoma, 106%; with SK-MEL-2 melanoma, 107%; in the assay on EKVX NSCLC it was 82.5%. Also, the growth with SN12C renal was 58.6%; in the assay with UO-31 renal it was 68.3%; in the assay with TK-10 renal, 69.6%; in the assay with ACHN renal, 92.1%; with CAKI-1 renal, 54%; in the assay with CCRF-CEM leukemia it was 76%. Also, the growth in the assay on MOLT-4 leukemia is 61%.

With `CCOc1ccc(/C=N/Nc2cc(C)nc3ccc(Br)cc23)cc1`, the growth with HCT-15 colon is 57.9%; in the assay with HT29 colon, 100%; with SNB-75 CNS it was 99.9%; with SNB-19 CNS, 99.7%; with U251 CNS it was 77.5%; in the assay with PC-3 prostate, 81.4%. For the same molecule, the growth with SK-MEL-5 melanoma was 84.9%; in the assay on UACC-62 melanoma, 90.5%; with LOX IMVI melanoma it was 84.4%; with SK-MEL-28 melanoma, 91.6%; in the assay on SK-MEL-2 melanoma it was 117%; in the assay on EKVX NSCLC it was 83.5%. The growth in the assay with SN12C renal is 82.6%; with UO-31 renal it was 73.4%; in the assay with TK-10 renal, 112%; with ACHN renal it was 96.3%; in the assay on CAKI-1 renal, 95.2%; with CCRF-CEM leukemia, 38.9%. Besides, the growth with MOLT-4 leukemia was 76.2%.

On to `c1ccc(-c2cn3c(ccc4ccccc43)n2)cc1`, for which the growth in the assay on HCT-15 colon was 30.6%; with HT29 colon it was 19.8%; with SNB-75 CNS, 51.9%; in the assay on SNB-19 CNS, 65%; in the assay with U251 CNS, 51.8%; with PC-3 prostate, 72.2%. The growth with SK-MEL-5 melanoma is 27.4%; in the assay with UACC-62 melanoma, 43.5%; in the assay with LOX IMVI melanoma it was 52.3%; in the assay on SK-MEL-28 melanoma, 68.5%; with SK-MEL-2 melanoma it was 40.3%; in the assay on EKVX NSCLC it was 73.2%. For the same molecule, the growth in the assay on SN12C renal was 60.8%; in the assay on UO-31 renal it was 48.9%; in the assay with TK-10 renal, 89.5%; in the assay on ACHN renal, 79.5%; in the assay on CAKI-1 renal it was 38.6%; in the assay on CCRF-CEM leukemia, 65.1%. Besides, the growth with MOLT-4 leukemia was 57.8%.

In the case of `CN(C)CCC(=O)c1ccc([N+](=O)[O-])cc1`, the growth in the assay with HCT-15 colon was 103%; in the assay with HT29 colon it was 96.7%; with SNB-75 CNS, 90.9%; in the assay with SNB-19 CNS, 107%; in the assay with U251 CNS, 105%; with PC-3 prostate, 93.6%. The growth with SK-MEL-5 melanoma was 99%; in the assay with UACC-62 melanoma, 98.6%; in the assay with LOX IMVI melanoma, 111%; in the assay on SK-MEL-28 melanoma it was 104%; in the assay with SK-MEL-2 melanoma, 109%; in the assay on EKVX NSCLC, 106%. Also, the growth with SN12C renal was 99.1%; in the assay with UO-31 renal, 85.9%; in the assay on TK-10 renal it was 98.2%; with ACHN renal, 110%; in the assay on CAKI-1 renal it was 96.3%; in the assay with CCRF-CEM leukemia, 97.2%. Further, in the assay on MOLT-4 leukemia, the growth is 112%.
